# Compounds with a hit are over-represented: about 4.1% of the library has one in this group of screens.
# DAX1 inh-1: inhibitors of human orphan nuclear receptor DAX1 (NR0B1); HEK293 Gal4-DAX1 luciferase reporter, luminescence; P51843; inhibition, % at 6.75 µM; 0.99% of 340,000 active;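 active = inhibition above the mean over all tested compounds plus 3 SD, cut at about 4.2% in these data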;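 note: 0% = DAX1-transfected cells with DMSO and 100% = empty-vector control cells with DMSO; inhibition shows as a rise in luminescence from relieved DAX1 repression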
# Target sequence (P51843 207-470 limits assumed): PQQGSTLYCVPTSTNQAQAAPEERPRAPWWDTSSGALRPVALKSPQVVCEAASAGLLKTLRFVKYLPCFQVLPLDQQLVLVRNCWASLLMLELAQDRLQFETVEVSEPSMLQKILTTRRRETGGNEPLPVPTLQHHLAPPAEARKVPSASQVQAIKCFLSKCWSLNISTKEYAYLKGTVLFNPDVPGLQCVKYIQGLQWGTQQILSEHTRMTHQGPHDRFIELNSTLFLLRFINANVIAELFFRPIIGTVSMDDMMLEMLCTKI
# hgDAF12 agonist: agonists of H. glycines DAF-12 nuclear receptor | HEK293 GAL4-hgDAF12 UAS-luciferase reporter, agonist luminescence; normalized to butyrate control | activation, % at 6.8 µM | 1.8% of 370,000 active | AID 687014;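 active = activation above a cutoff set at the mean of all screened compounds plus 3 SD, cut at about 10% in these data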;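 note: 0% = DMSO wells and 100% = sodium butyrate wells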
# ssDAF12 agonist: S. stercoralis DAF-12 activation, primary screen | HEK293 ssDAF-12/GRIP1 lit1-tk-luc reporter, luminescence; % of 3 µM dafachronic acid response | activation, % at 6.8 µM | 1% of 370,000 active | AID 652126;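 active = activation above the mean over all tested compounds plus 3 SD, cut at about 0.9% in these data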;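 note: 0% = DMSO-only wells and 100% = 3 µM delta7-dafachronic acid wells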
# hcDAF-12 act: activators of H. contortus DAF-12 nuclear receptor; AID 652067; activation, % at 6.8 µM; 1.4% of 370,000 active; HEK293 hcDAF-12 lit1-tk-luc reporter, luminescence; 0% DMSO, 100% Δ7-dafachronic acid;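 active = activation above the mean of all tested compounds plus 3 SD, cut at about 5.5% in these data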;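 note: 100% = response to 3 µM Δ7-dafachronic acid high control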
# DAX1 inh-2: blocks DAX1 repression of SF-1 activated StAR promoter. inhibition, % at 6.8 µM. 1.1% of 370,000 active. HEK293T StAR-luciferase reporter, SF-1/DAX-1 repression relief;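 active = inhibition above the mean over all tested compounds plus 3 SD, cut at about 3.6% in these data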;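 note: 0% = DAX-1 cells with DMSO and 100% = cells lacking DAX-1 with DMSO; higher inhibition means more luminescence from relief of DAX-1 repression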
# Starred values were filed as active, the others as inactive; . = not tested or not shown.
SMILES,DAX1 inh-1,hgDAF12 agonist,ssDAF12 agonist,hcDAF-12 act,DAX1 inh-2
O=C(CSC1CC(=O)N(c2ccc(C(=O)O)cc2)C1=O)Nc1ccc(Cl)cc1 (stereo unspecified),6.5*,-5,-1,-2,0
O=C1c2ccccc2C(=O)N1CCOc1cccc(Br)c1,1,10,0,2,4.4*
CCOC(=O)C(CCCCCCC(NC(C)=O)(C(=O)OCC)C(=O)OCC)(NC(C)=O)C(=O)OCC,4.7*,0,-1,0,0
NC(=N\N=Cc1ccco1)/C(N)=N/N=Cc1ccco1,4,1,-1,2,1
CC(=NNC(=O)c1cc(C)oc1C)c1ccc(Br)s1,1,-1,-1,-2,0
COc1cccc(=O)c2c(C)n(CC(=O)c3ccccc3)c(C)c12,-1,-1,1.5*,1,0
COCC(C)NC(=S)Nc1ccccc1[N+](=O)[O-] (stereo unspecified),1,-2,2.4*,4,0
Cc1ccc(NC(=O)Cc2noc3ccccc23)nc1,-1,4,-1,-1,1
O=C(c1ccccc1Cl)c1c(O)c2ccccc2oc1=O,5.6*,1,-1,-1,0
c1ccc(Cn2ccc3ccc(-c4ccc5ccn(Cc6cccc(-c7ccsc7)c6)c5c4)cc32)cc1,.,2,-1,1,-1
O=C(NCc1ccccc1)C1Cc2c(-c3ccc4c(c3)OCO4)ccnc2O1 (stereo unspecified),.,-3,-1,0,4.4*
O=C(Nc1ccccc1)c1ccncc1,-1,-1,-1,-1,0
CCC(C)CNC(=O)c1oc(=O)c2ccccc2c1-c1ccc(C)cc1 (stereo unspecified),.,-3,-2,1,0
COc1ccc(OCc2cc(C(=O)NC(C)Cc3cccnc3)no2)c(Cl)c1 (stereo unspecified),-1,1,-1,-2,-1
Cc1cccc(NC(=O)OC2CC3CC2[C@H]2CCCCN2C3)c1 (stereo partly specified),.,1,-1,1,2
COc1cccc(CNc2nc3cc(-c4ccccc4C)sc3c(=O)n2C)c1,.,-3,-1,-1,-1
O=C(Nc1nc2c(s1)CCCC2)c1cccnc1,4,.,.,.,.
Cc1cc(NC(=O)c2ccccc2Cl)ccc1NC(=O)c1ccccc1Cl,-1,-1,0,-3,0
O=C(Nc1ccccc1Oc1ccccc1)c1cc([N+](=O)[O-])ccc1Cl,-2,1,-2,-2,-2
Cc1ccc(C(=O)OCc2nc3ccsc3c(=O)[nH]2)o1,0,1,0,1,1
Cc1cccc(C)c1NC(=O)CNC(=O)c1cnccn1,1,1,-1,0,0
Cc1nnc(SCc2ccc(F)cc2)s1,2,4,-1,-1,0
COC(=O)C1=C(NC(=O)c2ccc(C)c(C)c2)CCS1,0,4,0,6.1*,0
CCOc1cccc(=O)c2c(C)n(CC(=O)c3ccccc3)c(C)c12,-1,-2,-2,-2,-1
Cc1ccc(O)c(NC(=O)c2cc(-c3ccccc3)on2)c1,4.9*,3,-1,3,1
SMILES,DAX1 inh-1,hgDAF12 agonist,ssDAF12 agonist,hcDAF-12 act,DAX1 inh-2
Cc1ccc(NC(=O)c2c(O)c3ccccc3n(C)c2=O)nc1,1,5,0,6.0*,0
CCCCCCC(=O)n1ccc2ccc(-c3ccc4ccn(Cc5ccc(OC)cc5)c4c3)cc21,.,2,-1,-2,-1
COc1ccccc1C(=O)NC1CCCCN(Cc2cccc(C(F)(F)F)c2)C1=O (stereo unspecified),.,19*,-2,-3,-1
COC(=O)[C@]12C[C@H](CC(=O)N3CCC(c4ccccc4)CC3)C(=O)N(Cc3ccc(Cl)cc3Cl)C1=C[C@H](C(C)(C)C)O[C@@H]2C,.,-3,1.1*,-1,0
Cc1ccc2nc(N3CCOCC3)c(C=O)cc2c1,8.2*,1,-1,-2,0
CN(C)/N=C/c1cc([N+](=O)[O-])ccc1O,-2,0,-1,0,1
COc1ccc(CC(=O)NNC(=O)c2nn(Cc3ccccc3)c(=O)c3ccccc23)cc1OC,5.1*,4,-1,-1,1
CCOC(=O)CNC(=O)CSc1nnc(-c2ccccc2)n1CC,.,2,-1,-1,0
CC(C)(C)c1ccc(-c2nnc(SCC(=O)Nc3ccc(Oc4ccccc4)cc3)n2Cc2ccco2)cc1,.,1,-1,-3,0
O=C(/C=C/c1cccc(Br)c1)N1CCN(c2cccc(C(F)(F)F)c2)CC1,0,-4,-1,2,0
COc1ccccc1CNC(=O)C1CCC(=O)N(CCCN2CCCC2=O)C1 (stereo unspecified),2,-1,-1,1,0
COc1ccc(CCNC(=O)CC2C(=O)NCCN2CC(C)(C)C)cc1 (stereo unspecified),-1,1,0,0,0
CCOC(=O)CN1C(=O)/C(=C/c2ccccc2Br)Oc2ccccc21,1,-2,-1,5.6*,1
O=C(NC1CC1)c1sc2cc(Cl)ccc2c1Cl,1,6,0,1,4.3*
Nc1nc(SCc2ccccc2)sc1C(=O)N1CCCCC1,3,11*,-1,4,2
O=c1[nH][nH]cc1C=Nc1ccc(Oc2ccccc2)cc1,0,1,6.9*,-2,0
COc1ccc(/C=C2\CC3(OC(=O)c4ccccc4)CCCN2C3)cc1 (stereo unspecified),.,-1,-2,-3,-1
CC(C)C(OC(=O)c1cccs1)C(=O)NCc1ccccc1 (stereo unspecified),0,1,-2,-1,1
Cc1cc(Cl)c2oc(C(=O)N(CCO)Cc3ccccc3)c(C)c2c1,8.1*,0,-1,0,1
Cc1cc(NCc2ccccn2)nc2ccccc12,0,5,-1,2,0
O=C1CCC(C(=O)NCCN2C(=O)S/C(=C\c3cccnc3)C2=O)=NN1,0,1,1.2*,-1,0
Cc1cc(C)nc(NC(=O)/C=C/c2ccccc2Cl)n1,2,2,-1,-1,1
COc1ccccc1CCC(=O)OCC(=O)NC1CCCC1,-1,-2,-1,0,3.7*
CCCC(=O)N1CCC1(C)C(=O)Nc1ccc2nccnc2c1 (stereo unspecified),.,11*,-1,-1,-1
O=C(NCC1CCN(C(=O)C(=O)c2cc3ccccc3o2)CC1)c1ccc2c(c1)OCCCO2,.,0,-1,0,1
N/C(=N\OC(=O)c1cc(Cl)ccc1Cl)c1cccnc1,0,2,1,6.3*,0
CCn1c(COc2ccc(Cl)cc2)nnc1SC1CCc2ccccc2C1=O (stereo unspecified),1,-3,1.5*,3,1
O=C(O)c1ccc2c(c1)C(=O)N(CCc1c[nH]c3ccccc13)C2=O,1,3,0,5.8*,0
CCCCNC(=O)C[C@H]1C[C@@]2(C(=O)OC)C(=C[C@H](C(C)C)O[C@@H]2C2CC2)N(CCc2ccc(OC)c(OC)c2)C1=O,.,0,-1,0,0
Cc1cc(C(=O)c2ccccc2)nc2ccccc12,-1,-2,-2,-2,0

# Source: PubChem BioAssay (The Scripps Research Institute Molecular Screening Center)
